From PubChem BioAssay AID1851 (National Center for Advancing Translational Sciences (NCATS), 2009)
Values joined by “and” are separate entries in the source; they are usually repeats but may differ in a detail not shown here. Equal entries are not always repeated. About 2,600 (16%) of roughly 16,000 compounds were called active. Inconclusive results (about 20%) are left out. For the sample, actives were picked, then their nearest neighbours and some compounds at random. Unmarked numbers belong to inactive results. Calls come from the whole dose curve; as a rule, active = well fitted curve in the direction sought with a large enough effect; inconclusive = small, poorly fitted or top-dose-only effect, or effect the other way; inactive = no such curve, though single readings can be large or run the other way.

biological target: Cytochrome P450 2D6 (Homo sapiens) (UniProt P10635); test: Cytochrome panel assay with activity outcomes; conditions: recombinant CYP, pro-luciferin dealkylation, luminescence, p450-cyp2d6; series mostly up to 57.1 µM
% is set by controls: 0 for no effect and ±100 for the full control effect.

Sequence of Cytochrome P450 2D6 (Homo sapiens) (P10635 whole entry, looked up): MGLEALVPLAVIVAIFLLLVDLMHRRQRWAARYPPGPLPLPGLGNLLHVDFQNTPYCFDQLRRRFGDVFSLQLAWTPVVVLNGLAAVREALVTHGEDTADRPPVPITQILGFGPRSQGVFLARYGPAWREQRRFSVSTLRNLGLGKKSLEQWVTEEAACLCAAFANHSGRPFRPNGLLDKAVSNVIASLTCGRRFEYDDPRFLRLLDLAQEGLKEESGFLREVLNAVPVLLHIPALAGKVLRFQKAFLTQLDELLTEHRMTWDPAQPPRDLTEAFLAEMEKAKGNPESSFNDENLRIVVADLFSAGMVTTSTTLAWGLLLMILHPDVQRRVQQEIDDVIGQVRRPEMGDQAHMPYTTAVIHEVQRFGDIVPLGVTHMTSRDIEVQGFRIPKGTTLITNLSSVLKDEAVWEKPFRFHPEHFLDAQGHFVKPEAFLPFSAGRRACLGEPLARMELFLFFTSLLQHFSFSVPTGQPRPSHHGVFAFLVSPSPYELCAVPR

| SMILES | AC50 | activity, negative = inhibition |
| --- | --- | --- |
| Oc1ccc(CCNCc2cc3c(cc2Br)OCO3)cc1 | 0.316 µM (active) |  |
| COCCCN1Cc2ccccc2C1=N | 12.6 µM (active) |  |
| CP(=O)(O)C1=CCNCC1 | inactive |  |
| CC[C@@]1(c2ccc(N)cc2)CCC(=O)NC1=O | inactive |  |
| COc1cccc(-n2c(O)c(C=NCCN3CCOCC3)c(=O)[nH]c2=O)c1 | inactive |  |
| Nc1nc(N)c(Cn2ccnc2)c(=O)[nH]1 |  | -11.4% [at 11.4 µM] |
| CC(C)(C)NC[C@H](O)c1cc(Cl)c(N)c(Cl)c1 |  | -17.1% [at 25.6 µM] |
| Cn1c(O)c(C(c2ccccn2)c2c(O)n(C)c(=S)n(C)c2=O)c(=O)n(C)c1=S | inactive |  |
| COc1ccc2c(c1O)-c1c(OC)c(OC)cc3c1[C@H](C2)N(C)CC3 | inactive |  |
| CCN(CC)c1ncnc2c1ncn2[C@@H]1O[C@@H](COP(=O)(O)OP(=O)(O)C(Br)(Br)P(=O)(O)O)[C@H](O)[C@H]1O | 0.631 µM (active) |  |
| O=C(Nc1ccc(Cl)cc1C(=O)c1ccccc1)c1ccco1 | inactive |  |
| Oc1cccc2cccnc12 |  | 8.63% [at 11.4 µM] |
| O=c1ccc2[nH]cc(C3=CCNCC3)c2[nH]1 | 2.51 µM (active) |  |
| Cc1cc(OCC(=O)OC(C)C)c2c3c(c(=O)oc2c1)CCCC3 | inactive |  |
| c1ccc(C[C@@H](c2ccccc2)N2CCCCC2)cc1 | 2 µM (active) |  |
| C[C@H]1C(=O)O[C@@H]2CCN3CC=C(COC(=O)[C@@](C)(O)[C@@]1(C)O)[C@H]23 | inactive |  |
| Cn1cc(C(=O)C(=O)N[C@H]2CN3CCC2CC3)c2ccccc21 | 0.0631 µM (active) |  |
| C[C@@H]1CC[C@@H]2N(C1)C[C@H]1[C@@](O)([C@H](O)C[C@]3(O)[C@H]4CC[C@H]5[C@]6(O)O[C@]4(C[C@]13O)[C@@]5(C)CC[C@@H]6O)[C@@]2(C)O |  | 10.1% [at 11.4 µM] |
| CC[C@H]1CN2CC[C@@H]1C[C@H]2[C@@H](O)c1ccnc2ccc(OC)cc12 | 3.16 µM (active) |  |
| c1ccc(CN2CCC3(CCNCC3)CC2)cc1 | inactive |  |
| CN[C@H](Cc1ccccc1)c1cccc(OC)c1O | 0.0398 µM (active) |  |

| SMILES | AC50 | activity, negative = inhibition |
| --- | --- | --- |
| C[C@H](N[C@@H](C)CCc1ccccc1)[C@H](O)c1ccc(O)cc1 | 2 µM (active) |  |
| CCS(=O)(=O)Nc1cccc(C(=C2CCCCC2)c2cnc[nH]2)c1 | 7.94 µM (active) |  |
| O=C(Nc1ccccc1)N1CC[C@@]2(CCCN(C(=O)Oc3ccccc3)C2)C1 | inactive |  |
| C=CCN1CCC2(C)c3cc(O)ccc3C[C@H]1[C@H]2C | 7.94 µM (active) and 25.1 µM (active) and 631 nM (active) |  |
| CCCN[C@@H]1CCc2c(OC)cccc2[C@@H]1C | 0.251 µM (active) |  |
| CN1[C@H]2CC(=O)C[C@@H]1[C@@H](O)C2 |  | 6.02% [at 25.6 µM] |
| O=C1C2CCN(CC2)C1(CO)CO | inactive |  |
| NN=C(N)N | inactive |  |
| CC[N+](CC)(CC)CCOc1cccc(OCC[N+](CC)(CC)CC)c1OCC[N+](CC)(CC)CC | inactive |  |
| NCCc1ccc(O)cc1 | inactive |  |
| COC(=O)C1=CCCN(C)C1 | inactive |  |
| CCOC(=O)Cn1cc(C(=O)c2ccccc2F)c2ccccc21 | inactive |  |
| N[C@H](CCCCCP(=O)(O)O)C(=O)O | inactive |  |
| COc1ccc(C2NCc3ccc4c(c3-n3cccc32)OCO4)cc1OC (stereo unspecified) | 0.398 µM (active) |  |
| CC(C)CN1CCC2(CC1)CCN(S(C)(=O)=O)CC2 | 0.794 µM (active) |  |
| CC(C)[C@@]1(NC(=O)[C@@H]2C[C@H]3c4cccc5[nH]cc(c45)C[C@@H]3N(C)C2)O[C@@]2(O)[C@H]3CCCN3C(=O)[C@H](Cc3ccccc3)N2C1=O | inactive |  |
| O=C(Oc1ccccc1)N1CCC2(CCCN(C(c3ccccc3)c3ccccc3)C2)CC1 | inactive |  |
| CC(=O)O[C@H]1CC[C@@]2(C)C(=CC[C@@H]3[C@H]2CC[C@]2(C)C(=O)CC[C@H]32)C1 | inactive |  |
| CC(=O)[C@@H]1CC[C@@H]2[C@@H]3CCC4=CC(=O)CC[C@@]4(C)[C@H]3CC[C@]21C | inactive |  |
| C[C@@H]1O[C@@H](O[C@H]2C[C@@H](O)[C@]3(CO)[C@@H]4[C@@H](O)C[C@]5(C)[C@H]([C@@H]6COC(=O)C6)CC[C@@]5(O)[C@H]4CC[C@@]3(O)C2)[C@H](O)[C@H](O)[C@@H]1O | inactive |  |
| O=P(Nc1c(Cl)cccc1Cl)(c1ccccc1)c1nc2c(s1)CCCC2 (stereo unspecified) | inactive |  |

| SMILES | AC50 | activity, negative = inhibition |
| --- | --- | --- |
| NC(N)=NCCN=C(N)N |  | -4.24% [at 11.4 µM] |
| CCCCc1ccc(C(=O)O)nc1 | inactive |  |
| CN(C)C=C1C(=O)N(C2CCCCC2)C(=O)N(C2CCCCC2)C1=O | inactive |  |
| CCOC(=O)N(c1ccccc1)P1(=S)OCCO1 | inactive |  |
| COC(=O)[C@@H]1[C@@H](O)[C@@]2(O)c3c(OC)cc(OC)cc3O[C@@]2(c2ccc(OC)cc2)[C@H]1c1ccccc1 |  | 18.2% [at 11.4 µM] |
| CC(C)NC(=O)N1CCCC2(CCN(C(=O)Oc3ccccc3)CC2)C1 | inactive |  |
| O[C@@H]1[C@@H]2c3cc4c(cc3CN3CCC(=C[C@@H]1O)[C@H]23)OCO4 | 3.98 µM (active) |  |
| O=C(Oc1ccccc1)N1CCC2(CC1)CN(Cc1ccncc1)C2 | inactive |  |
| CCn1c(O)c(C(c2ccccn2)c2c(O)n(CC)c(=S)[nH]c2=O)c(=O)[nH]c1=S | inactive |  |
| O=c1cc(-c2ccc(O)c(O)c2)oc2cc(O)cc(O)c12 | inactive |  |
| COc1cc(OC)c(/C=C2/C(=O)Nc3ccccc32)c(OC)c1 | inactive |  |
| CN1C[C@H](CO)C=C2c3cccc4[nH]cc(c34)C[C@@H]21 | 0.126 µM (active) |  |
| CCCn1c(C)c(C(=O)c2cccc3ccccc23)c2ccccc21 | inactive |  |
| COC(=O)C(O)(c1c(C)[nH]c2ccccc12)C(F)(F)F (stereo unspecified) | inactive |  |
| C[C@@H](Cc1cccc(C(F)(F)F)c1)NCCCc1ccccc1 | 0.0126 µM (active) |  |
| CNCCc1ccc(O)c(O)c1 | inactive |  |
| O=C1NCN(c2ccccc2)C12CCN(C[C@H]1COc3ccccc3O1)CC2 | 0.0631 µM (active) |  |
| O[C@@H](c1cc(-c2ccccc2)nc2c1ccc1ccccc12)[C@@H]1CCCCN1 | 3.16 µM (active) |  |
| O=c1[nH]c(=O)n(CCc2ccc(F)cc2)c(O)c1C=NCCCN1CCOCC1 | inactive |  |
